PubChem BioAssay (EPA / NIEHS)
“And” between values parts separate entries of the source, which are not always exact repeats. Equal values may be shown once. Where a structure was tested more than once in an assay, its records may differ in their call. The source made the active and inactive calls. How the source made its calls: active means hit-call score of the fitted dose curve at least 0.9, where 1 is the maximum; inactive means score below 0.9.

Key:
[1] = biological target: Nuclear respiratory factor 1 (Homo sapiens) (UniProt Q16656); experiment: ATG_NRF1_CIS: Attagene CIS-FACTORIAL HepG2 Assay for human Nuclear Respiratory Factor 1 (NRF1) Orphan Gene (AID 2282987); conditions: HepG2 NRF1 cis-element reporter, Attagene multiplex; actives raise or lower the signal
How it was run: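 HepG2 cells transiently transfected with multiple cis-regulated reporter units, exposed 24 h. Reporter mRNAs measured by RT-PCR, fluorescent labelling, HpaI digestion and capillary electrophoresis; bidirectional fitting against DMSO.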

[2] = ATG_NFI_CIS: Attagene CIS-FACTORIAL HepG2 Assay for human Nuclear Factor I (NFI) (AID 2282989); conditions: HepG2 cis-regulatory reporter, NFI response element transcription; actives raise or lower the signal
How it was run: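 HepG2, transient MRTU, 24 h exposure; RNA→cDNA→PCR→FAM label→HpaI→CE fluorescence. Bidirectional fit, DMSO = baseline.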

[3] = biological target: Myc proto-oncogene protein (Homo sapiens) (UniProt P01106); experiment: ATG_Myc_CIS: Attagene CIS-FACTORIAL HepG2 Assay for human Myelocytomatosis (Myc) Proto-Oncogene Transcription Factor (AID 2282990); conditions: HepG2, Attagene cis-reporter transcription factor activity; actives raise or lower the signal
How it was run: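 Cells of the HepG2 human liver line bear multiple cis-driven reporter transcription units. Reporter mRNA after 24 h exposure is reverse-transcribed, amplified, labelled and resolved by capillary electrophoresis, with gain- or loss-of-signal fitting relative to DMSO.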

[4] = ATG_NF_kB_CIS: Attagene CIS-FACTORIAL HepG2 Assay for human Nuclear Factor Kappa B (NF-kB) (AID 2282991); conditions: HepG2 Attagene cis-factorial NF-kB reporter mRNA; actives raise or lower the signal
How it was run: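 HepG2 cells transfected with cis-promoter-driven reporter units, so endogenous transcription factor activity is measured. Reporter mRNA quantified 24 h after dosing by RT-PCR and capillary electrophoresis, with bidirectional fitting against DMSO.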

[5] = ATG_NRF2_ARE_CIS: Attagene CIS-FACTORIAL HepG2 Assay for human Nuclear Factor Erythroid 2 Related Factor 2 (NFR2) response to Antioxidant Response Elements (ARE) (AID 2282992); conditions: HepG2 Attagene ARE/NRF2 reporter, transcription factor activity; actives raise or lower the signal;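 on AC50: reporter mRNA level measured by RT-PCR and capillary electrophoresis fluorescence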
How it was run: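 Fluorescence intensity of reporter-specific cDNA fragments, separated by capillary electrophoresis, reflects mRNA induction in transfected HepG2 cells at 24 h. Activity is fitted bidirectionally, DMSO serving as baseline.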

[6] = ATG_Oct_MLP_CIS: Attagene CIS-FACTORIAL HepG2 Assay for human Octamer-Binding Transcription Factor (Oct) (AID 2282993); conditions: HepG2 Attagene cis-factorial Oct reporter, mRNA; actives raise or lower the signal
How it was run: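 Multiplexed cis-reporter assay in human liver HepG2 cells, 24 h incubation. Reporter RNA amplified and labelled, then resolved by capillary electrophoresis; DMSO serves as negative control and baseline.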

[7] = biological target: Cellular tumor antigen p53 (Homo sapiens) (UniProt P04637); experiment: ATG_p53_CIS: Attagene CIS-FACTORIAL HepG2 Assay for human p53 Transcription Factor (AID 2282994); conditions: HepG2 p53 cis-element reporter, Attagene mRNA; actives raise or lower the signal
How it was run: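 Transiently transfected HepG2 (multiple cis reporter transcription units); exposure 24 h; reporter RNA via RT-PCR, 6-FAM extension, 2 h HpaI digest at 37 C, CE detection; DMSO baseline.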

[8] = BSK_3C_TissueFactor: BioMAP Diversity Plus: 3C Assay for Tissue Factor Biomarker Activity (AID 2282997); conditions: BioMAP 3C HUVEC, tissue factor biomarker readout; actives raise or lower the signal
How it was run: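 In this endothelial system, HUVEC are treated for 24 h and Tissue Factor is assessed by ELISA, normalised to DMSO.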

[9] = BSK_3C_uPAR: BioMAP Diversity Plus: 3C Assay for Urokinase-type plasminogen activator receptor (uPAR) Biomarker Activity (AID 2282998); conditions: BioMAP 3C HUVEC, uPAR biomarker ELISA; actives raise or lower the signal
How it was run: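 Dose primary human umbilical vein endothelial cells, incubate 24 h, measure cell-surface uPAR by ELISA, then fit the signal in both directions against the DMSO negative control.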

[10] = BSK_3C_VCAM1: BioMAP Diversity Plus: 3C Assay for Vascular cell adhesion molecule 1 (VCAM1) Biomarker Activity (AID 2282999); conditions: BioMAP 3C HUVEC, VCAM1 ELISA, cytokine-stimulated; actives raise or lower the signal
How it was run: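 Activity fitted in both directions relative to DMSO, with ELISA measurement of the surface marker on primary HUVEC (3C) at 24 h post-treatment; parallel SRB staining (0.1% SRB, TCA-fixed, 560 nm) flagged overt cytotoxicity.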

Measured: AC50

Sequence of Myc proto-oncogene protein (Homo sapiens) (P01106 whole entry, looked up): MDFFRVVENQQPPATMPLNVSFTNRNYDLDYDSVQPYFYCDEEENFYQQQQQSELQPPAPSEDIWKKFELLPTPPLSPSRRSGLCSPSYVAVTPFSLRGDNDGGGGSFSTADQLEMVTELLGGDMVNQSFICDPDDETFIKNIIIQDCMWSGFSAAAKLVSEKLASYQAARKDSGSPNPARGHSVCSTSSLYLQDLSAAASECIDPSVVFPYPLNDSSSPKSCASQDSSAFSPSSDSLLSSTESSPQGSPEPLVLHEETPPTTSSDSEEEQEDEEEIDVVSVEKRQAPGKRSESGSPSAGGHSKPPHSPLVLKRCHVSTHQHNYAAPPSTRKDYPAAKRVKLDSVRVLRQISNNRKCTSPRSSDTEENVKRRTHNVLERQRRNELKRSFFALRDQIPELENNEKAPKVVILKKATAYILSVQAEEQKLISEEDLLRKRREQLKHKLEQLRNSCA
Sequence of Nuclear respiratory factor 1 (Homo sapiens) (Q16656 whole entry, looked up): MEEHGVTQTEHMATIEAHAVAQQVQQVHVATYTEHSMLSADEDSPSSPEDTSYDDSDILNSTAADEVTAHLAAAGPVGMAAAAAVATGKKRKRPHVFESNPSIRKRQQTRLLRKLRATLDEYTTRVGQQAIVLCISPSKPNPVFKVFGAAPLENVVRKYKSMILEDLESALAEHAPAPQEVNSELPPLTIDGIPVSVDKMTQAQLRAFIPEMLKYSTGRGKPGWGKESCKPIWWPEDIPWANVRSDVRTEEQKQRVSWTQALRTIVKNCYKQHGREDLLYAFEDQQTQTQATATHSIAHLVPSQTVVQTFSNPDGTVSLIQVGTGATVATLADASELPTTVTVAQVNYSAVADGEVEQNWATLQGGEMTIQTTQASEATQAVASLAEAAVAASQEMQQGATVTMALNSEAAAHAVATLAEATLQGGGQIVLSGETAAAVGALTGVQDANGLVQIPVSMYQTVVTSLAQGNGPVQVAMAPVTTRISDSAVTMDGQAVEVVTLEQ
Sequence of Cellular tumor antigen p53 (Homo sapiens) (P04637 whole entry, looked up): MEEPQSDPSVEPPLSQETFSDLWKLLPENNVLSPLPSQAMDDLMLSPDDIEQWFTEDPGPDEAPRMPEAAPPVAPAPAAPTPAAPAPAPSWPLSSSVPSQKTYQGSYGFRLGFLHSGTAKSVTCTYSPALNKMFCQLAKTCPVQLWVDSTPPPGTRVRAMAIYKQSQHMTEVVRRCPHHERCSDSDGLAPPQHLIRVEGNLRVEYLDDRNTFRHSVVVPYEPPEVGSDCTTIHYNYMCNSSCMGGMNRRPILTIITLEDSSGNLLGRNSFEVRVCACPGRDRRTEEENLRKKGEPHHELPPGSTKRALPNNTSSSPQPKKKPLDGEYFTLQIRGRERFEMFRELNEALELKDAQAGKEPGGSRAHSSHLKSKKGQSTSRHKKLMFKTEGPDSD

C=CC(=O)OCC(F)(F)C(F)(F)C(F)(F)C(F)(F)C(F)(F)C(F)(F)C(F)(F)F
active: [5] 50 µM
inactive: all other assays above

CC(C)=CCCC(C)CCOC(=O)C(C)C (configuration not stated)
not listed: [8] | [9] | [10]
inactive: all other assays above

CCCCNc1ccccc1
inactive: all assays above

O=C(O)C(F)(F)C(F)(F)C(F)(F)C(F)(F)C(F)(F)C(F)(F)C(F)(F)C(F)(F)C(F)(F)C(F)(F)C(F)(F)C(F)(F)C(F)(F)F
active: [4] 26.2 µM | [5] 26.1 µM
inactive: all other assays above

O=C(O)C(F)(OC(F)(F)C(F)(OC(F)(F)C(F)(F)C(F)(F)F)C(F)(F)F)C(F)(F)F (configuration not stated)
inactive: all assays above

CC(C)(C)c1ccc(OC2CCCCC2O)cc1 (configuration not stated)
active: [5] 20.5 µM
not listed: [8] | [9] | [10]
inactive: all other assays above

O=C(CC(=O)C(F)(F)C(F)(F)F)C(F)(F)F
inactive: [1] | [2] | [3] | [4] | [6] | [7] | [8] | [9] | [10]
active: [4] 150 µM | [5] 94.6 µM and 109 µM | [7] 112 µM

CC/C=C\CCOC(C)=O
not listed: [8] | [9] | [10]
inactive: all other assays above

FC(F)(Br)C(F)(F)C(F)(F)C(F)(F)C(F)(F)C(F)(F)Br
inactive: all assays above

OCCCC(F)(F)C(F)(F)C(F)(F)C(F)(F)C(F)(F)C(F)(F)C(F)(F)F
inactive: [1] | [3] | [4] | [7]
active: [1] 126 µM | [3] 79.9 µM | [4] 73.6 µM | [5] 67.1 µM and 133 µM | [6] 50 µM and 245 µM | [8] 54.8 µM and 21.6 µM | [9] 44.8 µM and 43.5 µM | [10] 24.3 µM and 20.5 µM

COC(OC(C)=O)c1ccccc1 (configuration not stated)
not listed: [8] | [9] | [10]
inactive: all other assays above

C=CC(F)(F)C(F)(F)C(F)(F)C(F)(F)C(F)(F)C(F)(F)C(F)(F)C(F)(F)F
inactive: all assays above

C=CC(=O)OCC(F)(F)C(F)(F)C(F)(F)C(F)(F)COC(=O)C=C
inactive: [1]
active: [2] 50 µM | [3] 65.2 µM | [4] 38.4 µM | [5] 12.8 µM | [6] 21.5 µM | [7] 79.4 µM | [8] 24.9 µM and 35.5 µM | [9] 22.9 µM and 28.2 µM | [10] 26.7 µM and 21.6 µM

C=CC/C=C/C/C=C/C/C=C/C
inactive: all assays above

O=C(O)C(F)(F)C(F)(F)C(F)(F)C(F)(F)C(F)(F)C(F)(F)C(F)(F)C(F)(F)C(F)(F)C(F)(F)C(F)(F)C(F)(F)F
active: [7] 143 µM
not listed: [6]
inactive: all other assays above

CCCCCCC(C)OC(=O)CCCCC(=O)OC(C)CCCCCC (configuration not stated)
not listed: [6]
inactive: all other assays above

CCc1c(Br)c(Br)c(Br)c(Br)c1Br
active: [8] 4.73 µM | [9] 20 µM
inactive: all other assays above

O=C(O)C(F)(F)C(F)(F)C(F)(F)C(F)(F)C(F)(F)C(F)(F)C(F)(F)C(F)(F)C(F)(F)C(F)F
active: [5] 26.3 µM | [10] 45.2 µM
inactive: [1] | [2] | [3] | [4] | [6] | [7] | [8] | [9] | [10]

CCN(Cc1cccc(S(=O)(=O)O)c1)c1ccc(C(=C2C=CC(=[N+](CC)Cc3cccc(S(=O)(=O)O)c3)C=C2)c2ccc(O)cc2S(=O)(=O)[O-])cc1
inactive: [1] | [3] | [4] | [5]

Cc1cc(C)cc(O)c1
inactive: [1] | [2] | [3] | [5] | [6] | [7]

Oc1ccc(Nc2ccccc2)cc1
active: [5] 43.9 µM | [10] 20 µM
not listed: [6]
inactive: all other assays above

Nc1ccc(Oc2cccc(Oc3ccc(N)cc3)c2)cc1
active: [1] 76.4 µM | [5] 26.5 µM | [6] 24.9 µM | [7] 26.7 µM
inactive: [3] | [4]

CC(C)c1ccccc1N
inactive: [1] | [2] | [3] | [4] | [5] | [7]
